Compound activity deposited in PubChem BioAssay by several laboratories.
Most compounds without a hit are left out; they make up all but 4.7% or so of the library.
SKKanGAS inh = inhibitors of SKKanGAS S. pyogenes growth in kanamycin (SK-promoter or general growth effect) | AID 1662 | BacTiter-Glo, 6 h | hit rate 1.3% among 300,000 | inhibition, % at 7.5 µM;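 active = mean replicate score, as percent of positive control median, at least 50; inconclusive = mean below 50 but one replicate at or above 50; inactive = mean and every replicate below 50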;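 note: strain carries kanamycin resistance gene driven by streptokinase promoter and grows in 40 µg/ml kanamycin; loss of luminescence reflects streptokinase promoter inhibition or plain growth inhibition; 0% = median of DMSO wells and 100% = positive control at its reference dose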
tim10-1 inh = inhibits growth of tim10-1 mutant yeast. hit rate 2.2% among 330,000. S. cerevisiae tim10-1 ts strain growth, BacTiter-Glo, 24 h. inhibition, % at 20 µM. AID 463190;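 active = inhibition of at least 40%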;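 note: mutant grown at 25 °C; 0% = DMSO wells with yeast and 100% = wells holding no yeast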
PfHsp90 yeast 2 = growth inhibition of yeast expressing Plasmodium Hsp90 | hit rate 0.32% among 310,000 | AID 504621 | inhibition, % at 9.4 µM | S. cerevisiae expressing PfHsp90, BacTiter-Glo ATP, 48 h; yeast lacking PDR1 and PDR3 efflux regulators;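 active = every replicate shows inhibition above about 80%, whatever the replicate mean, limit read from the data; inconclusive = mean inhibition reaches the set limit but some replicate falls short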;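 note: 0% = DMSO neutral controls and 100% = 20 µM radicicol positive controls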
TIM10 inh = inhibits growth of TIM10 yeast strain; inhibition, % at 10 µM; AID 463195; hit rate 1.4% among 330,000; S. cerevisiae TIM10 strain growth, BacTiter-Glo luminescence, 24 h;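 active = inhibition of 40% or more at the single tested concentration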;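 note: wild-type TIM10 isogenic control strain grown at permissive 25 °C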
EBI2 block = antagonists of human EBI2 receptor. P32249. EBI2 beta-arrestin recruitment, luminescence, 7a,25-OHC stimulated. inhibition, % at 5 µM. hit rate 0.81% among 360,000. AID 651636; in the data active = inhibition above about 38%;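 note: enzyme fragment complementation signal reports receptor beta-arrestin coupling in cells; 0% = agonist plus DMSO wells and 100% = wells without agonist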
Target sequence (P32249 whole entry, looked up, the tested form may be a part): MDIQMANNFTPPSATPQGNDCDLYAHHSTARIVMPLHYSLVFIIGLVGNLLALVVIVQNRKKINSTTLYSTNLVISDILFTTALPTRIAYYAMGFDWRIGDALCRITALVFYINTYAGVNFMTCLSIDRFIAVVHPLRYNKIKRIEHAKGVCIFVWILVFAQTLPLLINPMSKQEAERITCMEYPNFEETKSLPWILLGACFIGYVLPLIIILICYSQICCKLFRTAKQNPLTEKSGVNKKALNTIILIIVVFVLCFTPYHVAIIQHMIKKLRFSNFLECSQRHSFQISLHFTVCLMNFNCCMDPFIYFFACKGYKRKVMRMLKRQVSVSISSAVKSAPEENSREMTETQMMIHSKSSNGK
tim23-1 inh = inhibits growth of tim23-1 mutant yeast; inhibition, % at 20 µM; S. cerevisiae tim23-1 growth, BacTiter-Glo luminescence, 24 h; hit rate 1.3% among 330,000;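 active = growth inhibition of the mutant yeast at or above 50%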;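 note: temperature-sensitive mutant grown at 25 °C; plate controls were DMSO-treated mutant yeast for no effect and medium wells lacking yeast for full effect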
Numbers without * were called inactive; u = inconclusive; x = no result shown.

SMILES	SKKanGAS inh	tim10-1 inh	PfHsp90 yeast 2	TIM10 inh	EBI2 block	tim23-1 inh
CCCc1ccc(S(=O)(=O)NCc2nnc(SC)n2C)cc1	-1	0	-1	2	-2	11
CCN1C(=O)C2CCCCN2c2ccc(C(=O)NCCOC)cc21 (stereo not drawn)	-5	-6	-5	5	-6	6
O=c1c2ccccc2nc(COc2ccccc2)n1/N=C/c1cc([N+](=O)[O-])ccc1O	76*	20	28	24	12	49
Cc1ccc(C(=O)n2c3ccccc3c3ccccc32)cc1	67*	0	x	4	8	21
O=C1CCCN1CCC1CCN(C2CC(=O)N(c3ccc(Cl)cc3)C2=O)CC1 (stereo not drawn)	-6	36	102*	32	3	39
COc1ccc(C(C)=O)cc1COc1cc(C)c(Cl)c(C)c1	50*	2	-16	0	14	-1
CN(C(=O)c1ccc(S(=O)(=O)N2CCOCC2)cc1)C1CCS(=O)(=O)C1 (stereo not drawn)	-18	-9	-3	-7	-6	-2
CCOC(=O)c1c(-n2cccc2)sc2c1CCCC2=O	3	3	-15	-18	0	29
Cc1ccc(NC(=S)NCC23C=CC(O2)C2C(=O)N(c4ccc(C)cc4)C(=O)C23)cc1 (stereo not drawn)	-6	36	107*	11	-11	29
Cc1cc(C)n(CCNC(=O)[C@H]2O[C@@H](n3ccc(=O)[nH]c3=O)[C@H](O)[C@@H]2O)n1	x	x	x	x	-9	x
CN=C1S/C(=C\c2ccc(N3CCOCC3)c(F)c2)C(=O)N1C	61*	18	x	-1	2	19
Cn1c(=O)[nH]c(=O)c2c1nc(N1CCC(Cc3ccccc3)CC1)n2Cc1ccccc1	53*	24	-6	7	26	15
CC(=O)Nc1cnc(-c2ccc3c(c2)OCO3)cn1	x	x	x	x	-3	x
Oc1c(N=NC(=S)Nc2ccccc2F)c2ccccc2n1Cc1ccc(F)cc1	66*	19	-37	31	11	19
CC(C)(C)Cc1c(-c2ccc(Br)cc2)nc2ccc(Cl)cn12	x	x	x	x	-27	x
CC(C)c1ccc(OCC(=O)NNC(=S)NC(=O)C2CC2)cc1	96*	-18	u	1	9	12
CC(=O)N[C@H]1[C@H](OCc2ccccc2F)O[C@H](COC(C)=O)[C@@H](OC(C)=O)[C@@H]1OC(C)=O	0	-5	-11	-5	4	-11
COc1ccc(C(=O)NCC(=O)OCC(=O)N2N=C(c3ccc(Cl)cc3)CC2c2ccco2)cc1OC (stereo not drawn)	76*	22	-19	4	3	18
CCOC(=O)c1csc(NC(=O)c2ccccc2)n1	-2	3	-23	16	2	18
C1CCC(c2nn3c(-c4n[nH]c5c4CCC5)nnc3s2)CC1	2	22	-12	3	7	38
CCOC(=O)c1cnn(-c2nc(-c3ccccc3)cs2)c1C(F)(F)F	71*	31	-62	31	x	35
CN(C(=O)c1cccc(NC(=O)Cc2cccc(NC(=O)C3CCN(C(=O)c4ccccc4)CC3)c2)c1)C1CC1	x	x	-23	x	1	x
Cc1ccc(C(NC(=O)NC(C)c2ccccc2)C(Cl)(Cl)Cl)cc1F (stereo not drawn)	57*	25	11	21	9	17
Cc1cccc(C)c1NC(=O)COC(=O)c1ccc([N+](=O)[O-])o1	19	-97	87*	-106	8	-49
CCCn1c(SCC(N)=O)nc2c(c1=O)C1(CCCC1)Cc1ccccc1-2	-7	21	-15	20	1	23
CC(=O)Nc1ccc(S(=O)(=O)N2C(C)CCCC2C)cc1 (stereo not drawn)	-4	35	-11	10	-12	26
O=[N+]([O-])c1ccc(Nc2nc(NCCO)nc(N3CCCC3)n2)cc1	97*	37	8	6	5	8
CCCc1nc(NCc2ccccc2)c(C#N)c2c1CCCC2	74*	34	-17	6	29	0
COc1ccc(-c2cc(C(=O)N3CCN(C(=O)c4ccco4)CC3)[nH]n2)cc1	-2	-2	-8	2	33	6
Cc1ccc(C(O)(C(=O)NNc2ccc3ccccc3n2)c2ccc(C)cc2)cc1	71*	-2	-7	12	-2	6
